ATG4B inh = ATG4B protease inhibitors, primary screen, biochemical, fluorescence, uHTS; Cysteine protease ATG4B (Homo sapiens), Q9Y4P1; ATG4B cleavage of LC3-PLA2, NBD-HPC fluorescence, 1 h; inhibition, % at 8.33 µM; 340,000 tested, 0.51% active; AID 504462, 2011; in the data active = inhibition above about 40%
Myeloid diff MLP = induction of myeloid progenitor differentiation, primary screen, cell-based, flow cytometry, MLPCN library | AID 624256, 2012 | 360,000 tested, 1% active | calls only at 10 µM | ER-HoxA9 myeloid progenitors, lysozyme-GFP differentiation;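 active = normalized GFP-positive differentiation at or above the plate's own cutoff, the solvent-only control mean plus 3 SD; inconclusive = no clear call, values can overlap the other calls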;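 note: cells exposed to compound for four days before flow analysis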
CHRM1 agonist = human M1 muscarinic receptor agonists, primary screen, Fluo-8 calcium fluorescence, CHO-K1 cells, HTS; activation, % at 3 µM; CHO-K1 hM1, agonist mode; 0% DMSO, 100% acetylcholine EC100; AID 588814, 2011; Muscarinic acetylcholine receptor M1 (Homo sapiens), P11229; 360,000 tested, 0.33% active;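 active = activation above the run's mean compound activation plus 3 SD, cut at about 16% in these data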;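 note: peak over basal fluorescence ratio within a 140 s kinetic read after compound addition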
Target sequence (P11229 whole entry, looked up): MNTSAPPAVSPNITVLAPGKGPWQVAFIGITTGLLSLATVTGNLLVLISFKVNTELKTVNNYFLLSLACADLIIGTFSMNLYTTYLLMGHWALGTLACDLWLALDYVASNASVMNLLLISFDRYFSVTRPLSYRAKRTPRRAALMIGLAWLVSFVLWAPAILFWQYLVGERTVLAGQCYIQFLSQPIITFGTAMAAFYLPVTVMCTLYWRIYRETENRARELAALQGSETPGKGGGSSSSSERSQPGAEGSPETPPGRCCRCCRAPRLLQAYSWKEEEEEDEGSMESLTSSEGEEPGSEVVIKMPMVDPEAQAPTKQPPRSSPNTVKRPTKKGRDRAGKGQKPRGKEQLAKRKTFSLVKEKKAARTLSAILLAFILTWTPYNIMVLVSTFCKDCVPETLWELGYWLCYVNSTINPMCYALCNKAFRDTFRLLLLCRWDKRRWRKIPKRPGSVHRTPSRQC
SKN-1 inh = suppressors of acrylamide-induced Pgst-4::GFP reporter in worms, primary screen, SKN-1 inhibitor project, whole organism, uHTS, GFP/RFP fluorescence ratio, strain VP596. inhibition, % at 21.8 µM. C. elegans VP596 Pgst-4::GFP/RFP ratio, 24 h. 360,000 tested, 0.49% active;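 active = interference check ratio from 0.5 to 1.5 plus GFP to RFP signal ratio inhibition reaching or exceeding a fixed threshold, cut at about 30% in these data, passing the limit was not always enough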
M1 antag = human M1 muscarinic receptor antagonists, primary screen, CHO-K1 cells, Fluo-8 calcium fluorescence, 1536-well; Muscarinic acetylcholine receptor M1 (Homo sapiens), P11229; CHO-K1 hM1, ACh EC80 antagonist; inhibition, % at 3 µM; 360,000 tested, 1.3% active;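 active = percent inhibition above its own plate's cutoff, namely the mean of that plate's compound wells plus 3 SD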;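 note: peak over basal fluorescence ratio during 140 s after agonist addition; 0% = ACh EC80 plus DMSO and 100% = DMSO alone without agonist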
M1 PAM = human M1 muscarinic receptor positive allosteric modulators, primary screen, CHO-K1 cells, Fluo-8 calcium fluorescence, 1536-well; CHO-K1 hM1, ACh EC20; 0% = ACh EC20, 100% = maximal ACh; activation, % at 3 µM; 360,000 tested, 0.088% active; AID 588819, 2011; in the data active = activation above about 19%, passing the limit was not always enough
Myeloid diff CP1 = inducers of myeloid progenitor differentiation, confirmation, cell-based, GFP/Mac1 flow cytometry, cherry pick 01 | shares compounds with Myeloid diff MLP | AID 651706, 2012 | ER-HoxA9 myeloid progenitors, GFP/Mac1 double-positive flow | calls only | 2,300 tested, 2% active;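 active = share of green or green-and-red cells above 9 and 9% in run 1 or 4 and 3% in run 2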
GFP autofluor = compound fluorescence in myeloid differentiation counter-screen. fluorescence response, % (concentration not given with the values). shares compounds with Myeloid diff MLP. ER-HoxA9 myeloid progenitors, no estrogen, GFP autofluorescence flow cytometry; vehicle wells 0%, positive control 100%. 2,300 tested, 7.4% active;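 active = over 5% cells positive for green fluorescent reporter, or over 2% positive for both it and APC stain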;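 note: range taken on the double positive population between DMSO and positive control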
* marks the source's active call; other numbers are inactive results; i = inactive; ? = inconclusive; . = no result given; + = active, no number. The list is not random: actives were taken first. Their share in the collection is about 3.5%.

SMILES | ATG4B inh | Myeloid diff MLP | CHRM1 agonist | SKN-1 inh | M1 antag | M1 PAM | Myeloid diff CP1 | GFP autofluor
CCCn1c(Cc2ccccc2)n[nH]c1=S | -0.9 | i | -5.5 | 19.2 | 17.0 | -6.0 | . | .
CCCCn1c(N)c(N(CC(C)C)C(=O)C2=COCCO2)c(=O)[nH]c1=O | 1.3 | i | -1.1 | -10.1 | 0.8 | 2.8 | . | .
COC(=O)c1ccc2c(c1)NC1=C(C(=O)CC(C)(C)C1)C(c1ccncc1)N2 (centres undefined) | -1.8 | + | -2.4 | 5.0 | -3.3 | 5.1 | i | 0.5
COc1ccc(CCN2CC(C(=O)OCC(=O)N(C)CC(=O)Nc3ccccc3Cl)CC2=O)cc1OC (centres undefined) | -3.6 | i | -2.5 | 8.7 | -15.1 | 10.0 | . | .
CC(C)(C)c1ccc(OCc2ccc(C(=O)NN)o2)cc1 | -6.6 | + | -1.3 | 13.0 | -9.8 | 4.7 | i | 0.3
COC(=O)C1C(=O)c2c([nH]c(C(=O)OCC3CCCO3)c2C)CC1C (centres undefined) | -2.4 | i | -0.2 | -0.7 | 10.3 | -7.5 | i | 0.3
COc1ccccc1CNC(=O)c1ccc(S(=O)(=O)N(C)C)cc1 | 3.1 | i | -3.2 | 9.3 | 3.3 | 2.8 | i | 0.0
O=C(CSc1nnc2ccc(-c3cccnc3)nn12)Nc1ccccc1F | 1.0 | i | -3.1 | 11.9 | -5.1 | 6.1 | . | .
CCCCN1C(N)=NC[C@@H]1Cc1ccc(O)cc1 | -2.0 | + | -10.8 | -1.9 | -1.4 | 2.9 | i | 0.6
COc1ccc(N2CCN(CC(=O)NCc3ccc(Cl)cc3)CC2)cc1 | 0.5 | i | -1.9 | 8.4 | 2.8 | -0.1 | . | .
CC1CN(C(=O)COC(=O)COc2ccc(C#N)cc2)CC(C)O1 (centres undefined) | 8.8 | i | -1.2 | 10.9 | -5.4 | 8.3 | . | .
CC1CCN(S(=O)(=O)c2ccc(C(C)C)cc2)CC1 | 1.7 | + | -11.2 | 0.0 | 2.1 | -1.3 | i | 41.2*
CC(Oc1ccc(Cl)cc1Cl)C(=O)NCCCn1ccnc1 (centres undefined) | -9.2 | + | -5.5 | 21.4 | -11.5 | -6.5 | i | 0.3
O=c1oc2ccccc2cc1-c1nc2c(s1)CCc1ccccc1-2 | 20.7 | i | -3.9 | 10.0 | -6.6 | 7.0 | . | .
O=C(CCCC(=O)N(CC(=O)NC1CCCCC1)c1ccccc1F)Nc1ccccn1 | -19.0 | i | -4.4 | 10.4 | -13.6 | 6.2 | . | .
Cc1ccc(CCNC(=O)CCS(=O)(=O)c2cc3c(cc2C)NC(=O)CO3)cc1 | -12.4 | i | -3.5 | 4.3 | -6.2 | 0.3 | i | 0.2
Cc1ccc(Nc2nc(=O)c3cccnc3s2)c(Br)c1 | -10.1 | + | -1.1 | -2.7 | -5.1 | 5.2 | + | 0.6
CCN(CC)c1ccc(/C=C2\CCC(/C=N/NC(=O)c3ccc(=O)n(C)c3)=C2N2CCOCC2)cc1 | -13.1 | + | -1.7 | 23.4 | 2.0 | 0.1 | i | 98.5*
Cc1cc(C)cc(C(=O)NCC(=O)NNC(=O)CSc2ccccc2F)c1 | -1.8 | i | -1.8 | -19.6 | -16.5 | 15.5 | . | .
O=C(NC(=S)Nc1cccc(NC(=S)NC(=O)c2ccccc2)c1)c1ccccc1 | 5.3 | + | 1.5 | 4.6 | -11.8 | 11.2 | i | 0.9
COc1ccc(-c2cc(C(=O)N3CCN(c4ccccc4OC)CC3)no2)cc1OC | -14.5 | i | -3.6 | -1.4 | 18.0 | -6.3 | i | 1.1
O=C(Nc1cccc(-c2cn3c(n2)SCC3)c1)c1ccc2c(c1)OCO2 | -20.9 | i | -4.3 | 4.8 | 17.3 | -2.2 | . | .
CC(C)NC(=O)NC(=O)COC(=O)C1CCCN1C(=O)c1cccs1 (centres undefined) | -10.5 | i | -2.3 | 0.7 | -7.4 | 3.9 | . | .
CCS(=O)(=O)N1CCN(c2ncnc3sc(C)c(C)c23)CC1 | 3.6 | i | -2.1 | 15.8 | -16.8 | 2.7 | . | .
CCn1cc(C(=O)NCc2ccco2)c(=O)c2cc(S(=O)(=O)N3CCC(C)CC3)ccc21 | -1.3 | i | -4.7 | 11.3 | -3.2 | 0.0 | . | .
SMILES | ATG4B inh | Myeloid diff MLP | CHRM1 agonist | SKN-1 inh | M1 antag | M1 PAM | Myeloid diff CP1 | GFP autofluor
COC(=O)c1ccccc1N1C(=O)C2C(C1=O)C1C=CC2C12CC2 (centres undefined) | -5.3 | + | 0.8 | -31.6 | -11.2 | 10.8 | i | 94.1*
COc1ccc(-c2csc(Nc3ccc(S(=O)(=O)Nc4cc(OC)nc(OC)n4)cc3)n2)cc1 | 33.0 | i | -6.7 | 10.3 | -6.5 | 11.4 | . | .
COc1cccc(NC(=S)N2CCC(c3ccc(C)cc3)C2)c1 (centres undefined) | -5.6 | i | -5.4 | 0.4 | -11.7 | 6.5 | . | .
COc1ccc(C2C(C(=O)Nc3cccnc3)=C(C)Nc3nc(-c4cccs4)nn32)cc1 (centres undefined) | -11.7 | i | -3.7 | 4.5 | -4.0 | 0.8 | i | 0.9
CCC1(C)Cc2ccccc2-c2nc(NCCO)n(-c3ccccc3)c(=O)c21 (centres undefined) | -3.8 | i | -2.6 | 16.5 | 2.1 | 1.5 | . | .
N=C1C(c2nc3ccccc3s2)=C(O)CN1Cc1ccco1 | -4.1 | + | -1.8 | 1.5 | -3.4 | 1.5 | i | 0.0
CCOc1cccc(CN2CCCC(C(=O)c3cc(Cl)ccc3OC)C2)c1O (centres undefined) | 3.4 | i | -8.0 | -22.9 | -4.1 | 0.8 | . | .
CC(=O)c1c(Cl)nc2cccc3c2c1-c1ccccc1C3=O | 3.8 | i | -0.1 | 7.4 | -23.9 | 22.8 | i | 0.0
Cc1c(-n2cc(C(=O)c3cc(F)ccc3O)cc(C#N)c2=O)c(=O)n(-c2ccccc2)n1C | -7.1 | i | -13.3 | -4.2 | -1.4 | 1.9 | . | .
O=C(N/N=C/c1ccccn1)c1cc(-c2ccc3ccccc3c2)n[nH]1 | -23.4 | i | -5.4 | 5.7 | 9.6 | -8.7 | i | 0.5
CN(c1ccc(C(=O)NCc2ccc3c(c2)OCO3)cc1)S(=O)(=O)c1ccccc1 | -3.7 | i | -10.4 | 11.6 | 0.3 | 7.0 | i | 0.6
O=C(O)CCCCCCCCCCP(=O)(c1ccccc1)c1ccccc1 | -3.4 | i | -1.0 | -13.9 | -6.9 | 5.8 | . | .
